An excerpt weighted towards active compounds, which were near 3.2% of everything screened.
TRb-SRC2 inh = qHTS for Inhibitors of the Interaction of Thyroid Hormone Receptor and Steroid Receptor Coregulator 2. 280,000 tested, 0.065% active. TRbeta-SRC2 peptide binding, fluorescence polarization; receptor liganded with 1 µM T3. Potency, µM (doses to about 106 µM), for the others: top-dose activity change, negative = inhibition, usual class: inhibitors;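 note: plate controls were bound peptide for no effect and peptide without receptor for full effect; nearly all actives have a fitted effect of over 50% in size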
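Compounds were added to 0.6 uM TRb ligand-binding domain and 20 nM Texas Red-labeled SRC2 peptide in Tris buffer containing 1 uM T3, incubated 5 hr at ambient temperature, then read by fluorescence polarization.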
GoLoco inh red = qHTS Assay for Inhibitors of RGS12 GoLoco Motif Activity (Red Fluorophore) | Potency, µM (titrated, usually from 61.6 µM), without a hit: at the top dose activity, negative = inhibition, usual class: inhibitors | Gai1:RGS12 GoLoco peptide FP, rhodamine, 10 min | Guanine nucleotide-binding protein G(i) subunit alpha-1 (Homo sapiens), P63096 | 230,000 tested, 0.44% active; active = well fitted inhibition curve with a large enough effect, not every such curve was filed as active; inactive = no such curve, though single readings can be large or run the other way; note: nearly all actives have a fitted effect of over 30% in size
Target sequence (P63096 whole entry, looked up): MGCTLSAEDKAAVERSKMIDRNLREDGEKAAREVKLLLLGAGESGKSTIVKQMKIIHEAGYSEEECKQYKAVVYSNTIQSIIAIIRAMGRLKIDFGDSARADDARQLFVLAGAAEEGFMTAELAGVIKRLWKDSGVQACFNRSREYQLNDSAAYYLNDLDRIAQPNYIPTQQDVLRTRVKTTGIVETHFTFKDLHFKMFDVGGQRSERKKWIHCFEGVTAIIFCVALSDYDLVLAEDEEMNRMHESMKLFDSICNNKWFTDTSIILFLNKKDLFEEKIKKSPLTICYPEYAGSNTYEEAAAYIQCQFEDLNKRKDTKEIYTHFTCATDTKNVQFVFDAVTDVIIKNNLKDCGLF
TexasRed fluor = Total Fluorescence Counterscreen for Inhibitors of the Interaction of Thyroid Hormone Receptor and Steroid Receptor Coregulator 2 | TRb/SRC2 Texas Red total fluorescence interference | Potency, µM (highest dose often 106 µM), without a hit: at the top dose fluorescence change, negative = quenching | 280,000 tested, 0.29% active | AID 1479, 2009; active = well fitted curve in either direction with a large enough effect; inconclusive = small, poorly fitted or top-dose-only effect
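Flags fluorescent or light-absorbing compounds by total fluorescence, S + 2P, at 555 nm excitation and 632 nm emission. Mixture: 20 nM Texas Red SRC2 peptide, 0.6 uM human TRb LBD, 1 uM T3, 5% DMSO; compound exposure 5 h at ambient temperature.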
Tau fluor cs = Counterscreen qHTS for Inhibitors of Tau Fibril Formation, Fluorescence Polarization | AID 1463, 2008 | tau K18 P301L Alexa594 fluorescence, heparin fibrillization | Potency, µM (highest dose often 57.7 µM), for inactives: at the highest dose activity change, negative = decrease | 280,000 tested, 0.93% active; note: nearly all actives have a fitted effect of over 55% in size
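Human K18 P301L tau (15 uM unlabeled plus 0.24 uM Alexa 594-labeled, final) in 100 mM sodium acetate pH 7 was mixed with compound and 20 uM heparin and incubated 6 hr at 37 C.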
Tau ThT inhib = qHTS for Inhibitors of Tau Fibril Formation, Thioflavin T Binding | Microtubule-associated protein tau (Homo sapiens), P10636 | recombinant tau K18 P301L, heparin-induced fibrillization, ThT fluorescence | Potency, µM (top dose mostly 57.4 µM), for the others: at the top dose activity, negative = inhibition, hits mostly inhibitors | 270,000 tested, 2.1% active | AID 1460, 2008; note: nearly all actives have a fitted effect of over 55% in size
Target sequence (P10636 561-689 P618L limits assumed): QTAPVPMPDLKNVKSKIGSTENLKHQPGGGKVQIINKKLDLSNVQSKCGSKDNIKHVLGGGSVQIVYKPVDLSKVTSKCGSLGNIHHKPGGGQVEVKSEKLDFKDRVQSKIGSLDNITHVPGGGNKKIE
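Using a mix of unlabeled (15 uM) and Alexa 594-labeled (0.24 uM) tau K18 P301L, heparin-triggered fibrillization over 6 hr at 37 C was scored by ThT fluorescence.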
Tau fibril FP = qHTS for Inhibitors of Tau Fibril Formation, Fluorescence Polarization | Microtubule-associated protein tau (Homo sapiens), P10636 | K18 P301L tau heparin fibrillization, Alexa594 FP, 6 h | Potency, µM (highest dose often 57.7 µM), inactives show top-dose activity, negative = inhibition, most hits filed as inhibitors | 280,000 tested, 0.39% active | AID 1468, 2008; note: nearly all actives have a fitted effect of over 55% in size
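Human K18 P301L fragment (15 uM unlabeled plus 0.24 uM Alexa 594-labeled) in 100 mM sodium acetate pH 7 with compound, aggregation induced by 20 uM heparin for 6 hr at 37 C. ThT (30 uM) added for 1 hr, then Alexa 594 FP read.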
* = called active by the depositor; [ ] = another dose, or the depositor's remark. Unless noted, calls come from the whole dose curve; as a rule, active = well fitted curve in the direction sought with a large enough effect; inconclusive = small, poorly fitted or top-dose-only effect, or another doubt; inactive = no such curve, though single readings can be large; an effect the other way counts as inactive or inconclusive. Unless noted, % is set by controls: 0 for no effect and ±100 for the full control effect; potency is the fitted concentration of half-maximal effect.

For COc1ccc(-c2csc(NC(=O)c3ccccc3NS(=O)(=O)c3ccc(F)c(F)c3)n2)cc1 the results were TRb-SRC2 inh 11%, GoLoco inh red 2%, TexasRed fluor -19%, Tau fluor cs inconclusive, Tau ThT inhib 22µM* and Tau fibril FP inconclusive.
COc1cc(/C=N/Nc2ccccc2C(F)(F)F)ccc1O was read as TRb-SRC2 inh 1%, GoLoco inh red 6%, TexasRed fluor -10%, Tau fluor cs inconclusive, Tau ThT inhib inconclusive and Tau fibril FP 2%.
For O=c1[nH]nc(CNc2ccc(O)cc2)c2ccccc12 the results were TRb-SRC2 inh 28µM*, GoLoco inh red -29%, TexasRed fluor 45µM*[fluorescent], Tau fluor cs inconclusive, Tau ThT inhib 32µM* and Tau fibril FP inconclusive.
`Cc1nc(NC(=O)c2ccccc2)sc1-c1csc(NCCc2ccccc2)n1` gave TRb-SRC2 inh 17%, GoLoco inh red 20%, TexasRed fluor 9%, Tau fluor cs 16µM*[quencher], Tau ThT inhib 16µM* and Tau fibril FP inconclusive.
Screening CCOc1ccc(-c2nnc(SCC(=O)NC3CCCCC3)nc2-c2ccc(OCC)c(OC)c2)cc1OC returned TRb-SRC2 inh 3%, TexasRed fluor -3%, Tau fluor cs 7%, Tau ThT inhib 7% and Tau fibril FP -8%.
Screening CCc1oc2ccccc2c1C(=O)c1cc(I)c(O)c(I)c1 returned TRb-SRC2 inh 15%, GoLoco inh red -2% and TexasRed fluor -15%.
`Fc1cccc(Cl)c1CNc1ccc(N2CCCC2)cc1` gave TRb-SRC2 inh -19%, GoLoco inh red -14%, TexasRed fluor 16%, Tau fluor cs inconclusive, Tau ThT inhib 5.6µM* and Tau fibril FP 11µM*.
`COc1ccccc1CNc1nc(-c2ccc(N(C)C)cc2)nc2ccccc12` gave TRb-SRC2 inh -2%, GoLoco inh red -37%, TexasRed fluor 6%, Tau fluor cs 11µM*[quencher], Tau ThT inhib 16µM* and Tau fibril FP inconclusive.
Cn1c(-c2ccc([N+](=O)[O-])cc2)nc2ccccc21 was read as TRb-SRC2 inh 5%, GoLoco inh red 2%, TexasRed fluor 0%, Tau fluor cs -2%, Tau ThT inhib -24% and Tau fibril FP -2%.
For C/C(=N\NC(=O)C(N)=O)c1cccc([N+](=O)[O-])c1 the results were TRb-SRC2 inh -3%, GoLoco inh red 4%, TexasRed fluor 3%, Tau fluor cs 2%, Tau ThT inhib inconclusive and Tau fibril FP 1%.
N#CC(Cc1ccc(O)c(O)c1)C(=O)N1CCc2ccccc21 (configuration not stated) was read as TRb-SRC2 inh 10%, GoLoco inh red 9%, TexasRed fluor -16%, Tau fluor cs -11%, Tau ThT inhib -8% and Tau fibril FP 2%.
`COc1ccc(C(=O)Nc2ccc3nc4c(c(Nc5ccccc5OC)c3c2)CCCC4)c(OC)c1` gave TRb-SRC2 inh -10%, TexasRed fluor -2%, Tau fluor cs inconclusive, Tau ThT inhib 18µM* and Tau fibril FP -7%.
For CC1=C/C(=N\OS(=O)(=O)c2ccccc2)C(C(C)C)=CC1=O the results were TRb-SRC2 inh -6%, GoLoco inh red -1%, TexasRed fluor 2%, Tau fluor cs -26%, Tau ThT inhib 10µM* and Tau fibril FP inconclusive.
CC1(C)CC(NCCCCCCNC2CC(C)(C)NC(C)(C)C2)CC(C)(C)N1 was read as TRb-SRC2 inh 6%[201 µM] and TexasRed fluor 1%[201 µM].
For Cc1ccccc1C(=O)Nc1ccc(-c2nc3ccc(C(=O)c4ccccc4)cc3[nH]2)cc1 the results were TRb-SRC2 inh -11%, GoLoco inh red 5%, TexasRed fluor -2%, Tau fluor cs inconclusive, Tau ThT inhib -5% and Tau fibril FP 28µM*.
For Cc1cc(Nc2cccc(F)c2)nc(NCc2ccccc2)n1 the results were TRb-SRC2 inh 7%, GoLoco inh red 11%, TexasRed fluor -2%, Tau fluor cs 16µM*[quencher], Tau ThT inhib 0% and Tau fibril FP inconclusive.
Screening Cc1ccc(C)c(CN2C(=O)c3ccccc3S(=O)(=O)c3ccc(C(=O)N4CCOCC4)cc32)c1 returned TRb-SRC2 inh -30%, TexasRed fluor 2.8µM*[quencher], Tau fluor cs -25%, Tau ThT inhib -12% and Tau fibril FP 2%.
`Cc1ccc(-c2ccc(=O)n(CCC(=O)NCCc3ccccc3)n2)cc1` gave TRb-SRC2 inh 3%, TexasRed fluor -1%, Tau fluor cs -5%, Tau ThT inhib -3% and Tau fibril FP 6%.
O=C(Nc1ccc(Nc2ccccc2)cc1)C(Cl)Cl was read as TRb-SRC2 inh 1%[53 µM], GoLoco inh red 18%, TexasRed fluor -1%[53 µM], Tau fluor cs inconclusive, Tau ThT inhib inconclusive and Tau fibril FP inconclusive.
